From PubChem BioAssay
ST2 inh: inhibitors of human ST2 (IL1RL1) binding to IL-33, primary screen, biochemical, AlphaLISA; hit rate 2.3% among 78,000; AID 1259354, 2018; inhibition, % for hits at 17 µM; AlphaLISA ST2-Fc/biotin-IL-33 interaction, 1 h; Interleukin-1 receptor-like 1 (Homo sapiens), Q01638; in the data active = inhibition above about 30%
Target sequence (Q01638 whole entry, looked up): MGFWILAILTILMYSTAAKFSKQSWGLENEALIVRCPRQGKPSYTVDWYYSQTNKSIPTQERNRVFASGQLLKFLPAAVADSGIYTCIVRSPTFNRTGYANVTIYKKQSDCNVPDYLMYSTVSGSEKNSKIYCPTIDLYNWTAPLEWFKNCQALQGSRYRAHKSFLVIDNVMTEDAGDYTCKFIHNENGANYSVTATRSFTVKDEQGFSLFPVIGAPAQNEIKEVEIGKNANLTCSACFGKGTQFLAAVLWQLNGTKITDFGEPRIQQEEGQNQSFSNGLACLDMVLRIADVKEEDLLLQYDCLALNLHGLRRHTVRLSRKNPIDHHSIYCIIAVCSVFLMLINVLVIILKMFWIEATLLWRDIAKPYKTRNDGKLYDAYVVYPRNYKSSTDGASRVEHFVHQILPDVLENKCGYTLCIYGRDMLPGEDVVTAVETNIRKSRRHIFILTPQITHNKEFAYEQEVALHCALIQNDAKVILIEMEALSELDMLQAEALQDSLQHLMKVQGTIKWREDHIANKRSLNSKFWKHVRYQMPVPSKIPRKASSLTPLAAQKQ
* = called active by the depositor; i = inactive. The sample as a whole holds a higher share of hits than the screen did.

SMILES	ST2 inh
O=[N+]([O-])c1cccc(CN2CC=C(c3ccc(F)cc3)CC2)c1	35%*
Fc1ccc(CN2CCN(c3cccc(Cl)c3)CC2)c(F)c1	i
O=[N+]([O-])c1ccc(N2CCN(Cc3cccc(Cl)c3)CC2)cc1	36%*
NC(Cc1cc(O)c(O)cc1O)C(=O)O (stereo not drawn)	95%*
NCCc1nc(N)n[nH]1	i
N#Cc1cccc(NC(=O)N2C[C@@H]3C[C@H](C2)c2ccc(-c4ccc(Cl)cc4)c(=O)n2C3)c1	i
COc1ccc(N=Cc2cc3c(cc2O)OC(N)=C(C#N)C3c2ccco2)cc1 (stereo not drawn)	30%*
COc1ccc(CN2CCN(c3cccc(C)c3C)CC2)cc1	i
Cn1nc(C2CCCCC2)cc1[C@H]1CN2CC[C@H]1C[C@@H]2CNC(=S)Nc1cccc(C#N)c1	i
COc1ccc(-n2c(/C=C/c3ccccc3)nc3ccccc3c2=O)cc1OC	i
Cc1ccc(N2CCN(Cc3c(F)cccc3Cl)CC2)cc1	36%*
O=C(Nc1ccc2n(c1=O)C[C@H]1C[C@@H]2CN(C(=O)Cc2cccs2)C1)c1ccco1	i
O=C(Nc1ccc(=O)n2c1[C@@H]1C[C@@H](CN(C(=O)c3ccc(F)cc3)C1)C2)c1cncnc1	i
COc1ccc(Cl)cc1/C=C/[N+](=O)[O-]	97%*
COc1cccc(/C=C/c2nc3ccccc3c(=O)n2-c2cccc(F)c2)c1OC	i
C=C[C@H]1CN2CC[C@H]1C[C@@H]2CNC(=S)Nc1ccc(F)cc1	i
CN1CCN(Cc2ccccc2[N+](=O)[O-])CC1	i
Fc1ccc(N2CCN(C[C@H]3CN4CC[C@H]3C[C@@H]4CNC(=S)NCCN3CCOCC3)CC2)cc1	i
COc1cccc(N2CCN(Cc3ccccc3OC)CC2)c1	i
O=[N+]([O-])c1ccc(N2CCCCC2)c2ncccc12	62%*
COc1ccc(N2CCN(Cc3cccc([N+](=O)[O-])c3)CC2)cc1	i
O=C(O)c1cccnc1CN1CC=C(c2ccccc2)CC1	i
CCN1CCN(Cc2cccc(Br)c2)CC1	i
COc1ccc(-c2cc([C@H]3CN4CC[C@H]3C[C@@H]4CNC(=O)CSCC(=O)O)n(C)n2)cc1OC	i
CN1CCN(Cc2ccc(Cl)c(Cl)c2)CC1	i
SMILES	ST2 inh
O=C(O)C1Nc2c(F)cccc2C2C(Cl)C(Sc3ccccc3[N+](=O)[O-])CC12 (stereo not drawn)	34%*
Cc1cccc(CN2CCN(c3ccc([N+](=O)[O-])cc3)CC2)c1	42%*
Cc1o[nH]c(=O)c1CC(N)C(=O)O (stereo not drawn)	i
CCN1CCN(Cc2cc(Br)ccc2OC)CC1	i
COc1cc(CN2CCN(c3ccc(F)cc3)CC2)ccc1O	i
O=[N+]([O-])c1ccc(O)cc1CN1CCN(Cc2ccccc2)CC1	i
C=CS(=O)[C@H]1C[C@@]2(Cl)C(Cl)=C(Cl)[C@@]1(Cl)C2(Cl)Cl (stereo partly drawn)	i
CCCS(=O)(=O)NC[C@H]1C[C@@H]2CCN1C[C@@H]2c1cc(-c2ccc(OC)cc2)nn1C	i
COc1ccc(Br)cc1CN1CCN(c2ccccc2C)CC1	i
O=c1c2ccccc2nc(/C=C/c2ccc(F)cc2)n1-c1ccccc1	i
S=C(NC[C@H]1C[C@@H]2CCN1C[C@@H]2CN1CCOCC1)Nc1ccc(-n2cccn2)cc1	i
Cc1ccnc(-n2c(C)nc3ccccc3c2=O)c1	i
O=C(Nc1ccc2n(c1=O)C[C@@H]1CNC[C@H]2C1)c1cnccn1	i
COCC(=O)NC[C@H]1C[C@@H]2CCN1C[C@@H]2CN1CCN(c2ncccn2)CC1	i
Clc1ccc(CN2CCN(c3ccccc3)CC2)cc1Cl	i
C(#CCN1CCCCC1)COc1ccccc1	i
C=CCN(C)C(=O)[C@H]1CN2CCC1C[C@@H]2Cn1cc(-c2cccc(N)c2)nn1 (stereo partly drawn)	i
O=c1c2ccccc2nc(-c2ccccc2Cl)n1-c1ccccc1O	i
COc1ccc(CCN(C)Cc2ccco2)cc1OC	i
O=C(NC[C@H]1C[C@@H]2CCN1C[C@@H]2CN1CCC(Cc2ccccc2)CC1)c1ccc2c(c1)OCO2	i
COc1ccc(C(=O)N2C[C@@H]3C[C@H](C2)c2ccc(-c4cncnc4)c(=O)n2C3)cc1	i
Cc1ccccc1N1CCN(Cc2ccc(N(C)C)cc2)CC1	45%*
CCN(CCNc1ccc([N+](=O)[O-])c2cccnc12)S(=O)(=O)c1ccccc1	i
Cn1nc(-c2ccc(F)cc2)cc1[C@H]1CN2CC[C@H]1C[C@@H]2CNC(=S)Nc1cccc(C#N)c1	i
N#CC1=C(N)Oc2n[nH]c(C(F)(F)F)c2C1c1ccc(F)cc1 (stereo not drawn)	i
CN(C)CC(=O)N1C[C@@H]2C[C@H](C1)c1ccc(-c3ccccc3CN(C)C)c(=O)n1C2	i
Cc1ccccc1-n1c(Cc2ccccc2)nc2ccccc2c1=O	i
COc1ccc(-c2ccc3n(c2=O)C[C@H]2C[C@@H]3CN(C(=O)c3ccc(C#N)cc3)C2)cc1	i
O=[N+]([O-])c1ccccc1CN1CCN(c2ccc(Cl)cc2)CC1	i
